The structures appear in SMILES notation. About 3,300 (8.5%) of roughly 39,000 compounds were called active. The sample as a whole holds a higher share of actives than the screen did.

The test system of the test is HepG2. Briefly: cytotoxicity call (relative viability < 0.9). Particulars: 10 µM.
Turning to `O=c1ccc(-c2ccncc2)n[nH]1`, the cytotoxicity call is “inactive”.

For the compound `CO[C@@H]1CN(C)C(=O)c2cc(NC(=O)Nc3cccc(Cl)c3)ccc2OC[C@@H](C)N(C(=O)Nc2c(C)noc2C)C[C@@H]1C`, the cytotoxicity call was “inactive”.

Take `O=C(C[C@@H]1C[C@@H]2c3cc(NS(=O)(=O)c4ccc(F)cc4)ccc3O[C@@H]2[C@@H](CO)O1)NCCN1CCCCC1`: the cytotoxicity call is “inactive”.

In the case of `Cc1ccc(S(=O)(=O)Nc2ccc3c(c2)C(=O)N([C@@H](C)CO)C[C@H](C)[C@@H](CN(C)C(=O)Cc2ccccc2)OCCCC[C@@H](C)O3)cc1`, the cytotoxicity call is “active”.

Take `CCc1ccc(Nc2c3c(nc4ccccc24)CCC3)cc1`: the cytotoxicity call is “active”.

For the compound `O=C(C[C@H]1C=C[C@@H](NC(=O)CN2CCOCC2)[C@H](CO)O1)NCCc1ccccc1`, the cytotoxicity call was “inactive”.

For the compound `C[C@H](CO)N1C[C@H](C)[C@H](CN(C)Cc2ccc(C(F)(F)F)cc2)OCCCC[C@H](C)Oc2ccc(NC(=O)c3ccncc3)cc2C1=O`, the cytotoxicity call was “inactive”.

For `C[C@@H]1CN([C@H](C)CO)C(=O)c2cccc(NC(=O)Nc3ccc(F)cc3)c2O[C@H]1CN(C)CC1CCCCC1`, the cytotoxicity call is “inactive”.

With `NNC(=O)c1ccncc1`, the cytotoxicity call is “inactive”.

With `COc1ccc(NC(=O)O[C@H]2[C@H](OC(=O)Nc3ccccc3-c3ccccc3)[C@@H](OC(=O)Nc3ccccc3-c3ccccc3)[C@@H](OC)O[C@@H]2COC(=O)NCCCCCC(=O)NO)cc1`, the cytotoxicity call is “inactive”.

Consider `Cc1ccc(S(=O)(=O)N(C)C[C@@H]2Oc3cc(C#Cc4ccncc4)ccc3S(=O)(=O)N([C@@H](C)CO)C[C@H]2C)cc1`, for which the cytotoxicity call was “active”.

Consider `Cc1c(Cl)cccc1Nc1ccccc1C(=O)O`, for which the cytotoxicity call was “inactive”.

Regarding `O=C(C[C@@H]1C[C@H]2c3cc(NC(=O)c4ccc5c(c4)OCO5)ccc3O[C@H]2[C@H](CO)O1)NCCN1CCCCC1`, the cytotoxicity call was “inactive”.

Consider `C[C@H]1CCCCO[C@H](CN(C)S(=O)(=O)c2ccc(Cl)cc2)[C@@H](C)CN([C@@H](C)CO)C(=O)c2cc(NC(=O)c3ccncc3)ccc2O1`, for which the cytotoxicity call is “inactive”.

For the compound `C[C@@H]1CCCCO[C@H](CN(C)Cc2ccc3c(c2)OCO3)[C@@H](C)CN([C@@H](C)CO)C(=O)c2cc(NC(=O)C3CCCCC3)ccc2O1`, the cytotoxicity call was “inactive”.

As to `C[C@H]1C/C(=C\N(C)C)C(=O)C1=O`, the cytotoxicity call is “active”.

For the compound `CC1(C(=O)O)CCC2(C)CCC3(C)C(=CC(=O)C4C5(C)CCC(O)C(C)(C)C5CCC43C)C2C1` (stereo not given), the cytotoxicity call is “inactive”.

In the case of `Cc1noc(C)c1NC(=O)Nc1ccc2c(c1)C(=O)N([C@@H](C)CO)C[C@@H](C)[C@@H](CN(C)C(=O)NC1CCCCC1)OCCCC[C@@H](C)O2`, the cytotoxicity call is “inactive”.

With `Cc1ccc(S(=O)(=O)Nc2ccc3c(c2)C(=O)N([C@@H](C)CO)C[C@H](C)[C@@H](CN(C)C(=O)Nc2ccc(F)cc2)OCCCC[C@H](C)O3)cc1`, the cytotoxicity call is “inactive”.

Regarding `C[C@H](CO)N1C[C@H](C)[C@@H](CN(C)Cc2ccc(-c3ccccc3)cc2)Oc2ccc(NC(=O)Cc3ccccc3)cc2C1=O`, the cytotoxicity call was “inactive”.

Consider `C[C@@H]1CN([C@@H](C)CO)C(=O)Cc2cc(NC(=O)CCCCCC(=O)Nc3ccccc3N)ccc2O[C@@H]1CN(C)CC1CCCCC1`, for which the cytotoxicity call is “active”.

Turning to `O=C(O)CC(CC(=O)O)C(=O)O`, the cytotoxicity call was “inactive”.

For `COc1ccc(NC(=O)Nc2ccc3c(c2)C(=O)N([C@H](C)CO)C[C@@H](C)[C@@H](CN(C)Cc2ccc(C(F)(F)F)cc2)OCCCC[C@@H](C)O3)cc1`, the cytotoxicity call was “active”.

As to `C[C@H]1CN([C@@H](C)CO)C(=O)c2c(c3ccccc3n2C)-c2ccccc2CO[C@@H]1CN(C)Cc1ccc(C(F)(F)F)cc1`, the cytotoxicity call is “inactive”.

Regarding `C[C@@H]1CN([C@H](C)CO)C(=O)c2cc(NC(=O)Nc3cccc4ccccc34)ccc2O[C@@H](C)CCCCO[C@@H]1CN(C)Cc1ccccc1`, the cytotoxicity call was “inactive”.

As to `Cn1c(C(=O)N2CCCO[C@@H](Cn3cccn3)C2)cc(=O)n(C)c1=O`, the cytotoxicity call was “inactive”.

`O=C(CCCCCCC(=O)Nc1ccc([C@H]2C[C@@H](CSc3nc(-c4ccccc4)c(-c4ccccc4)o3)O[C@H](c3ccccc3)O2)cc1)NO`: the cytotoxicity call is “inactive”.

`C[C@H](CO)N1C[C@H](C)[C@H](CN(C)S(=O)(=O)c2cn(C)cn2)Oc2ncc(C#CCN(C)C)cc2C1=O`: the cytotoxicity call is “inactive”.

`C[C@@H]1CN([C@H](C)CO)C(=O)Cc2cc(NC(=O)Nc3ccc4c(c3)OCO4)ccc2O[C@@H]1CN(C)Cc1ccc(-c2ccccc2)cc1`: the cytotoxicity call is “active”.

Regarding `C[C@@H]1CN([C@H](C)CO)C(=O)c2cccc(NC(=O)CCCCCC(=O)Nc3ccccc3N)c2O[C@@H]1CN(C)Cc1ccccc1`, the cytotoxicity call was “inactive”.

On to `COc1ccc([Si](C)(C)[C@H]2[C@H](CC(=O)N3Cc4ccccc4C[C@H]3CO)O[C@@]3(C(=O)N(Cc4cccc(N5CCOC5=O)c4)c4ccccc43)[C@@H]2C)cc1`, for which the cytotoxicity call was “inactive”.

Consider `C[C@@H]1CN([C@@H](C)CO)C(=O)Cc2cc(NC(=O)Nc3ccc(F)cc3)ccc2O[C@@H]1CN(C)CC1CCCCC1`, for which the cytotoxicity call was “active”.

As for `C[C@@H]1CCCCO[C@H](CN(C)S(=O)(=O)c2ccc(F)cc2)[C@H](C)CN([C@H](C)CO)C(=O)c2cc(NS(=O)(=O)c3ccc(Cl)cc3)ccc2O1`, the cytotoxicity call was “inactive”.

On to `C[C@H]1CCCCO[C@@H](CN(C)Cc2ccncc2)[C@@H](C)CN([C@@H](C)CO)C(=O)c2cc(NC(=O)Nc3ccc(F)cc3)ccc2O1`, for which the cytotoxicity call is “inactive”.

For `Cc1ccc(S(=O)(=O)N2C[C@H](O)COC[C@H]3O[C@H](CC(=O)N4CCc5ccccc5C4)CC[C@@H]32)cc1`, the cytotoxicity call is “inactive”.

For the compound `C[C@H](CO)N1C[C@H](C)[C@H](CN(C)C(=O)C2CCCCC2)OCCCC[C@H](C)Oc2ccc(NC(=O)NC3CCCCC3)cc2C1=O`, the cytotoxicity call is “active”.

Regarding `C[C@@H]1CN([C@H](C)CO)C(=O)Cc2cc(NC(=O)CCCCCC(=O)Nc3ccccc3N)ccc2O[C@@H]1CN(C)Cc1ccc(Cl)c(Cl)c1`, the cytotoxicity call is “active”.

`C[C@@H]1CCCCO[C@H](CN(C)C(=O)NC2CCCCC2)[C@H](C)CN([C@@H](C)CO)C(=O)c2cc(NC(=O)Nc3ccc(C(F)(F)F)cc3)ccc2O1`: the cytotoxicity call was “inactive”.

For the compound `CN1CCN(C(=O)C[C@H]2CC[C@@H]3[C@H](COC[C@H](O)CN3C(=O)C3CCOCC3)O2)CC1`, the cytotoxicity call was “inactive”.

Regarding `COc1ccc(NC(=O)Nc2ccc3c(c2)C(=O)N([C@H](C)CO)C[C@H](C)[C@@H](CN(C)S(=O)(=O)c2ccc(F)cc2)OCCCC[C@@H](C)O3)cc1`, the cytotoxicity call was “inactive”.

Take `CN(C)c1ccsc1C(=O)NN`: the cytotoxicity call was “inactive”.

Consider `COCC(=O)N1C[C@H](C)[C@H](OC)CN(C)C(=O)c2cc(NC(=O)Nc3ccccc3)ccc2OC[C@H]1C`, for which the cytotoxicity call is “inactive”.

Consider `C[C@@H]1CN([C@H](C)CO)C(=O)c2cccc(NC(=O)Nc3ccc(F)cc3)c2O[C@H]1CN(C)Cc1ccc(-c2ccccc2)cc1`, for which the cytotoxicity call is “active”.

For `C[C@@H]1CN([C@@H](C)CO)C(=O)c2cccc(NC(=O)c3cnccn3)c2O[C@H]1CN(C)C(=O)Nc1ccc2c(c1)OCO2`, the cytotoxicity call was “inactive”.

For `N#Cc1cnc2c(C(N)=O)cnn2c1N`, the cytotoxicity call is “inactive”.

Take `C[C@H](O)C#Cc1ccc2c(c1)O[C@H](CN(C)C(=O)c1ccccc1)[C@H](C)CN([C@@H](C)CO)S2(=O)=O`: the cytotoxicity call was “inactive”.

As for `COc1nc(=NC(=O)NS(=O)(=O)Nc2cccc3cccnc23)nc(OC)[nH]1`, the cytotoxicity call is “active”.

For the compound `C[C@@H]1CN([C@H](C)CO)C(=O)c2cc(NS(=O)(=O)c3ccccc3)ccc2O[C@@H]1CN(C)Cc1ccc(-c2ccccc2)cc1`, the cytotoxicity call is “inactive”.

Consider `COc1ccccc1-c1cnc2c(c1)C(=O)N([C@@H](C)CO)C[C@@H](C)[C@@H](CN(C)C(=O)c1ccncc1)O2`, for which the cytotoxicity call was “inactive”.

`C[C@@H]1CN([C@H](C)CO)C(=O)c2cc(NC(=O)C3CCCCC3)ccc2O[C@@H](C)CCCCO[C@@H]1CN(C)C(=O)c1ccncc1`: the cytotoxicity call is “inactive”.

The values above are taken from the antibiotic and cytotoxicity screens of Wong et al. (2023).
